Measured values taken from PubChem BioAssay AID1508600 (Functional Genomics Laboratory (NCATS/FGL), 2020).
Among all 53,000 sequences or so, about 3,700 (7%) were called active.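 The calls were made as follows: active = gene knockdowns whose robust z-score for IL-1 alpha signal is at least 2 or at most -2, so actives lie on both sides; inactive = the rest.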 Only a selection was taken, and actives are over-represented in it overall.

Test: Components of the Cytosolic LPS Sensing Pathway: Gene Identification via Genome-wide siRNA Screen;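 also: robust z of the log signal after scaling to non-targeting control siRNA wells of the plate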
Settings: RAW264.7 macrophages, IL-1a HTRF, actives lie on both sides, screened at 100 nM (by protocol), cells primed 5 h with Pam3CSK4 first
In short: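 Knockdown: 100 nM siRNA, 48h, RAW264.7. Stimulation: Pam3CSK4 5 h, then LipidA via TransIT-TKO 24 h. Output: supernatant IL-1a HTRF, negative-control-normalized, log robust z-score; viability by CellTiter-Glo.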

z-score, inactive:
GGAGUGUGCCCUGAAAGAUTT against Psrc1 -0.215
GGAUUUGUAAAUUACCUGGTT against Clec4d 0.544
GCUUUCUGAAGUAGCAAAGTT against Nit2 0.42
GCAUGCCCGUAAUCAAGUGTT against Racgap1 0.104
GCGAUAUGACAGACUCUUCTT against Csrnp1 1.79
GCGAUGGACUCAAAAAACUTT against Ehd3 0.0497
GCAGUGUCCAAAGCACUUUTT against Slc6a9 -1.14
CGUCAAUUCACACCAUUCATT against Gsk3a -1.25
GGCACUUUCCCUAUAUUGUTT against Col26a1 -1.57
GCCGUCAUCAUGGAAGGUUTT against Bace1 0.0589
GGAUCAGGAGCUGUUUGGATT against Adamtsl4 1.05
GCAACACGGCGGAAUAAAGTT against Washc1 -0.336
GAUCCCUGGAUUGUGGAGUTT against 2310057N15Rik 0.26
GGACCAUCUCUGAUGAACCTT against Fhdc1 0.439
GGAAGCCACGGUCAUGUGUTT against Trim9 0.746
GCUUCUGGUUUUCGGCUAUTT against Sfswap 0.427
CCCAGAUUACCGUAAGCGATT against Jup 0.264
CCCUCAUACCGCUUAGAACTT against Tctex1d4 -0.786
GCAUAGAUUGAUGGCUAAUTT against Chd8 1.18
GGUGAUCAAGGACAUUUAATT against Psma5 0.0545
GGACUUCUUCUAUUUCAUATT against Fam20a -0.986
GCUCAAUUUACAAAAGCCCTT against Pik3c2a -0.961
GGAAUGCAGAAAUGAAAAATT against Olfr1234 -0.909
GGAGCUCUGGGACAAAUUCTT against Tbx20 1.34
CCCUGUAACCAAUAAGAAGTT against Snrpa1 -0.401
GGAUGACCAAGAAUGGGAATT against Dap 0.341
GGGCCAUAAGAUCUGUACUTT against Ccl24 0.472
GCAUAGCUAACUCAGCAUATT against Map2k2 1.09
CCAUCUGCAUCAAGAGAAATT against Kirrel2 0.709
GCCCUUAUGGACGAAAUUUTT against Ang2 0.0523
GCCAAAUGGUGUCAAUAUUTT against Rab33a 0.277
CGGCUCUUCAAUAGAGCCUTT against Olfr123 -0.265
GCUUAGAAAUCUUAUCCCATT against Hnrnpc -1.19
GCCUGACAUUGGGACAAAGTT against Trim34a 0.179
GGCCAGUGGAGGAAUAUGATT against 1300017J02Rik -0.383
CCCAAAUCCUACGAAGCCUTT against Tanc1 -1.9
GGAAGAUAAUAUCCUUUGGTT against Olfr734 -1.02
GGGAUAAAGAGCAAAGAAUTT against Trdv2-2 -0.466
GGAAUGGAUAAAAACAUUGTT against Tank 1.27
CCUAUGUUUGGUGAUUAUGTT against Alg6 0.264
GGCAAACCUGCUUUCAUGGTT against Smc5 0.282
GGGCAAGAGAGUAGAACUGTT against Ambra1 0.383
GGACCAAGGCUUUAUGAACTT against Crygn 0.404
GGACGUGGAAAACCACAGUTT against Nphp4 0.0474
GCUCAUAAUUACAUCACCATT against H3c15 -1.22
GGUUUUUGAUAAUUGCCAUTT against Gcsh -1.98
CCUUUACUGUCCAUUCCGATT against Stxbp2 -0.533
CCUCUAGACCGAAUGAAAATT against Zfyve16 0.472
GCACAAUUUCGUGUGAGCUTT against Sfxn5 0.643
GGAUACUGGCAUGAAAUUGTT against Slc22a2 -0.888
CCUACAGUAUGUGGCAGAUTT against Grb7 -1.49
CCUUCCCUUAAAUGGAACCTT against Slc9a1 1.63
GGAGAAAAAGAUCUCAGCUTT against D830039M14Rik -0.021
GGUUGAAGUCUAUUCUCGATT against Trap1 -0.139

z-score, active:
GGAACAAAAACUGGUGCGCTT against Emilin2 2.07
GCGUGCUGUGUAAGAGUGUTT against Gja4 -2.5
GGAGAUUUUCCAGAGGCUGTT against Josd1 -2.24
GCAGAGUUACAAGCUUUUATT against Diaph3 -4.98
GGUUAUUAAGGAUAAACUGTT against Cops5 2.28
GUGUGCUUGAUGGAGACCATT against Riiad1 2.25
GCGGCAUCUACUUAAUAUGTT against Acer2 2.12
GGACAUUCUGCUACACAAGTT against Bsx 2.63
GGCUCAGUGAGUUUCAGAATT against Snx25 3.66
GGCUAUUGCUGACCUCAGATT against Pidd1 -2.73
GGUGGUACGCAAUCAAAAGTT against Galnt17 2.46
GGAGAGUGCUGAUGUUCUGTT against Rhox6 2.26
GGAGAAAGGUGGUUUGGUATT against Sap30bp -2.85
GGCUUUAAGAUCACACAAATT against Snrpa 2.09
GCAUUUUUCGUUAGGAAAATT against Esco2 3.13
